Measured values reported in PubChem BioAssay (NCATS).
Records with an inconclusive call do not appear. The source made the active and inactive calls. The call rests on the fitted dose curve; in most records, active means well fitted cell-killing curve with a large enough effect; inconclusive means small, poorly fitted or top-dose-only effect, or effect the other way; inactive means no such curve, though single readings can be large or run the other way.
Potency means the concentration at half of the fitted maximal effect.

Test: Quantitative High-Throughput drug screen in 47 multiple myeloma cell lines against the NCATS MIPE library collection: UTMC2_PLB cell viability assay (AID 1919868); further: nearly all actives have a fitted effect of over 55% in size
Conditions: CellTiter-Glo ATP luminescence, 48 h; viability (% of DMSO control): at 45.8 µM (top of the series)
Summary of the method: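 500 cells/well per myeloma line exposed to pinned MIPE 4.0 compounds for 48 h at 37 °C, 5% CO2. Viability read as ATP by CellTiter-Glo luminescence, normalised to DMSO-only (100%) and media-only (0%) wells.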
For CCc1ccc(C(=O)Nc2cc(CN3CCN(C)CC3)cc(C(F)(F)F)c2)cc1C#Cc1cnc2ccnn2c1, the Potency was 11800 nM (active). With C=CC[C@@H]1C=C(C)C[C@H](C)C[C@H](OC)[C@H]2O[C@@](O)(C(=O)C(=O)N3CCCC[C@H]3C(=O)O[C@H](C(C)=C[C@@H]3CC[C@H](O)[C@H](OC)C3)[C@@H](C)[C@@H](O)CC1=O)[C@@H](C)C[C@@H]2OC the Potency was 2960 nM (active). With CO[C@@H]1[C@@H](O)[C@H](O)[C@@H](n2c3c(Cl)cccc3c3c4c(c5c6cccc(Cl)c6[nH]c5c32)C(=O)NC4=O)O[C@@H]1CO the Potency was 235 nM (active). With C[C@H](NC(=O)C(C#N)=Cc1cccc(Br)n1)c1ccccc1 the Potency was 3320 nM (active). For Cn1cnc(=N)c2[nH]cnc21, the Potency was 93.5 nM (active). With CC(C)N1[N]C(=C2C=c3cc(O)ccc3=N2)c2c(N)ncnc21 the Potency was 187 nM (active). With COc1cccc2c1C(=O)c1c(O)c3c(c(O)c1C2=O)C[C@@](O)(C(=O)CO)C[C@@H]3O[C@H]1C[C@H](N)[C@@H](O)[C@H](C)O1 the Potency was 118 nM (active). In the case of COc1cc(C=CC(=O)CC(=O)C=Cc2ccc(O)c(OC)c2)ccc1O, the Potency is reported as 21500 nM (active). For C=CC(=O)Nc1ccc2ncnc(Nc3ccc(OCc4cccc(F)c4)c(Cl)c3)c2c1, the Potency was 743 nM (active). For OCc1ccccc1O[C@@H]1O[C@H](CO)[C@H](O)[C@H](O)[C@H]1O, the Potency was “inactive”. For O=C(Nc1cccc(Nc2ncc(Br)c(NCCc3cnc[nH]3)n2)c1)N1CCCC1, the Potency was 662 nM (active). In the case of C=CCNc1c(O)cc2c(O)c1C[C@@H](C)C[C@H](OC)[C@@H](O)[C@@H](C)C=C(C)[C@H](OC(N)=O)[C@@H](OC)C=CC=C(C)C(=O)N2, the Potency is reported as 418 nM (active).
